Test results: the supplement of paper PMC8728848
About 410 targets per protein were measured; listed, in parts, are those with the strongest signals and a random draw of the rest.

How the values were obtained:
Test in all cases: glycan array binding signal (z-score within array); higher = stronger binding
Conditions in all cases: glycan notation: IUPAC condensed, linker removed
[1] = target: Gal(a1-3)GalNAc
Method in brief: (§1)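 Glycan array data came from 3228 arrays in the Consortium for Functional Glycomics database, and only arrays with an available protein sequence were kept. Glycan names were put into IUPAC-condensed notation, and columns mapping to the same glycan were averaged. The binding signal is a within-array Z-score, averaged across arrays of one protein sequence run at different concentrations or buffers and across linkers. A negative Z-score can be read as non-binding.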

[2] = target: Gal(a1-4)Gal(b1-4)Glc
Method in brief: as §1

[3] = target: Gal(b1-3)GalNAc(b1-4)Gal(b1-4)Glc
Method in brief: as §1

[4] = target: Gal(b1-4)GalNAc(a1-3)[Fuc(a1-2)]Gal(b1-4)GlcNAc
Method in brief: as §1

[5] = target: Gal(b1-4)GlcNAc(b1-3)[Gal(b1-4)GlcNAc(b1-6)]GalNAc
Method in brief: as §1

[6] = target: Gal3S(b1-3)[Fuc(a1-4)]GlcNAc
Method in brief: as §1

[7] = target: Gal6S(b1-4)Glc6S
Method in brief: as §1

[8] = target: Glc(a1-4)Glc
Method in brief: as §1

[9] = target: GlcNAc(b1-2)Gal(b1-3)GalNAc
Method in brief: as §1

[10] = target: Neu5Ac(a2-3)[GalNAc(b1-4)]Gal(b1-4)Glc
Method in brief: as §1

[11] = target: Neu5Ac(a2-6)Gal(b1-4)GlcNAc(b1-3)Gal(b1-4)[Fuc(a1-3)]GlcNAc(b1-3)Gal(b1-4)[Fuc(a1-3)]GlcNAc
Method in brief: as §1

[12] = target: Neu5Ac(a2-8)Neu5Ac(a2-8)Neu5Ac(a2-3)Gal(b1-4)Glc
Method in brief: as §1

[13] = target: Neu5Gc(a2-3)Gal(b1-3)GlcNAc
Method in brief: as §1

[14] = target: Neu5Gc(a2-3)Gal(b1-4)[Fuc(a1-3)]GlcNAc
Method in brief: as §1

[15] = target: Gal(b1-3)[GlcNAc(b1-6)]GalNAc
Method in brief: as §1

[16] = target: Gal(b1-4)GlcNAc(b1-3)Gal(b1-4)GlcNAc(b1-3)Gal(b1-4)GlcNAc
Method in brief: as §1

[17] = target: Gal3S(b1-4)Glc
Method in brief: as §1

[18] = target: Gal6S(b1-4)Glc
Method in brief: as §1

[19] = target: Glc(b1-6)Glc
Method in brief: as §1

[20] = target: Man(a1-2)Man(a1-3)Man
Method in brief: as §1

[21] = target: Man(a1-2)Man(a1-3)[Man(a1-2)Man(a1-6)]Man
Method in brief: as §1

[22] = target: Neu5Ac(a2-3)Gal(b1-3)[Neu5Ac(a2-3)Gal(b1-4)]GlcNAc
Method in brief: as §1

[23] = target: Neu5Ac(a2-3)[GalNAc(b1-4)]Gal(b1-4)GlcNAc
Method in brief: as §1

[24] = target: Neu5Ac(a2-3)[Neu5Ac(a2-6)]GalNAc
Method in brief: as §1

B1: IRp60B (Homo sapiens), Q9UGN4-3 (protein)
chain: MWLPWALLLLWVPAGDHSELSQNPKQAATQSELHYANLELLMWPLQEKPAPPREVEVEYSTVASPREELHYASVVFDSNTNRIAAQRPREEEPDSDYSVIRKT
glycan array binding signal (z-score) [1]: 0.074
glycan array binding signal (z-score) [2]: 5.38
glycan array binding signal (z-score) [3]: 2.68
glycan array binding signal (z-score) [4]: -0.378
glycan array binding signal (z-score) [5]: 4.42
glycan array binding signal (z-score) [6]: 4.5
glycan array binding signal (z-score) [7]: -0.421
glycan array binding signal (z-score) [8]: -0.26
glycan array binding signal (z-score) [9]: -0.44
glycan array binding signal (z-score) [10]: -0.323
glycan array binding signal (z-score) [11]: 1.2
glycan array binding signal (z-score) [12]: 1.18
glycan array binding signal (z-score) [13]: -0.475
glycan array binding signal (z-score) [14]: -0.107

B2: Hip/Pap (Homo sapiens), Q06141 (protein)
chain: MLPPMALPSVSWMLLSCLMLLSQVQGEEPQRELPSARIRCPKGSKAYGSHCYALFLSPKSWTDADLACQKRPSGNLVSVLSGAEGSFVSSLVKSIGNSYSYVWIGLHDPTQGTEPNGEGWEWSSSDVMNYFAWERNPSTISSPGHCASLSRSTAFLRWKDYNCNVRLPYVCKFTD
glycan array binding signal (z-score) [15]: -0.159
glycan array binding signal (z-score) [16]: -0.173
glycan array binding signal (z-score) [17]: 0.278
glycan array binding signal (z-score) [18]: -0.162
glycan array binding signal (z-score) [8]: 0.806
glycan array binding signal (z-score) [19]: 0.091
glycan array binding signal (z-score) [9]: -0.099
glycan array binding signal (z-score) [20]: -0.027
glycan array binding signal (z-score) [21]: 0.58
glycan array binding signal (z-score) [22]: 0.71
glycan array binding signal (z-score) [23]: -0.173
glycan array binding signal (z-score) [24]: -0.168
